# In PMC4336329 (PLoS ONE, 2015):
# Out of some 310,000 compounds screened, about 14,000 (4.5%) showed an effect of 50% or more. Effects have a minus sign here. The full list was thinned out, with strong results kept by preference.
# Molecular target: human ether-à-go-go-related gene (hERG) potassium channel (human, UniProt Q12809)
# Test: primary screen, population patch clamp on CHO cells stably expressing hERG; higher = less effect of the substance
# 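Note: peak tail current of the secondary pulse compared with the same well before compound.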
# Sequence of human ether-à-go-go-related gene (hERG) potassium channel (Q12809 whole entry, looked up): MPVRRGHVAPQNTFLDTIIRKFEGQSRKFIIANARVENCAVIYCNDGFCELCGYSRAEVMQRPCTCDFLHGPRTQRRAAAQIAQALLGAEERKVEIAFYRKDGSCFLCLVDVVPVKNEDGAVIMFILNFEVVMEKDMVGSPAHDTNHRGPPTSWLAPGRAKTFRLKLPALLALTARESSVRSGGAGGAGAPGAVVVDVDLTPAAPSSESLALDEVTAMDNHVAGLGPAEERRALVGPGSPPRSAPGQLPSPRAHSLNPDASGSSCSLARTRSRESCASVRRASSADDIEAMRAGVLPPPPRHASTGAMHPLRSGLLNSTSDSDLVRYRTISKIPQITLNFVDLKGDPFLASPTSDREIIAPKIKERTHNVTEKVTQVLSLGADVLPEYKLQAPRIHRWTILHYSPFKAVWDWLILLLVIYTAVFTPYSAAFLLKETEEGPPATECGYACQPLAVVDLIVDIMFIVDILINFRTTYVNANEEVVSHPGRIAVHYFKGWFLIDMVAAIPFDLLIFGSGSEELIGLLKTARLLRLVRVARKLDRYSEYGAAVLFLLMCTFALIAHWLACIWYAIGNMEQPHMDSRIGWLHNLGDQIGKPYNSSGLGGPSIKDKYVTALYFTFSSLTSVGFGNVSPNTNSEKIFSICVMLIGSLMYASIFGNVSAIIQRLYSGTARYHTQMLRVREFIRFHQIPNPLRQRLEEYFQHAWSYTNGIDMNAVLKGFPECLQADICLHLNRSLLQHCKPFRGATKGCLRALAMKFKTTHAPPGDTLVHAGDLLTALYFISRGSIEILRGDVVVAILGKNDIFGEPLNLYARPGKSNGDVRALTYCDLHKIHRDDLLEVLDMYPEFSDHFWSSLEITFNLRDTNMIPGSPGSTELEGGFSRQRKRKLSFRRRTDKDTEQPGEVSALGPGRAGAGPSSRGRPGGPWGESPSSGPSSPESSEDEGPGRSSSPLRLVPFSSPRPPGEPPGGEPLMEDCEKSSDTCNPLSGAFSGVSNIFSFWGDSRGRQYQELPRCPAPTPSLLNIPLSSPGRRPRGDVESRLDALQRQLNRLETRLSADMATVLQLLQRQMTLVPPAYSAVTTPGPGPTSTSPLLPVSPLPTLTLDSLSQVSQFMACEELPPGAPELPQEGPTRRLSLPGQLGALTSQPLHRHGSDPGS
row,SMILES,"hERG current change (%, negative = inhibition) at 10uM"
1,COc1ccc(-c2coc3c(CN4CCCCC4)c(O)c(CN4CCCCC4)c(O)c3c2=O)cc1,-79.2%
2,CC(C)c1ccc2oc(=O)cc(CN3CCN(c4ccc(F)cc4)CC3)c2c1,-2.26%
3,O=C(/C=C/c1cn(CC(O)CN2CCCCC2)c2ccccc12)c1cccs1 (centres unmarked),-54.4%
4,COc1ccc(-c2cn3c(C)c(C(=O)N4CCc5ccccc5C4)sc3n2)cc1,-31.9%
5,C=CCN1C(=O)/C(=C\c2cccc(OC(=O)c3ccco3)c2)SC1=S,2.37%
6,CCCCn1c(SCC(=O)c2ccccc2)nc2ccsc2c1=O,1.38%
7,N#C/C(=C\c1ccc(-c2ccccc2[N+](=O)[O-])o1)C(N)=O,24.6%
8,CCOc1cc(C(=S)N2CCOCC2)ccc1OS(=O)(=O)c1ccccc1,-10%
9,COc1ccc(/C=C/C(=O)NC(=S)NN2CCCCC2c2cccnc2)cc1 (centres unmarked),-26.9%
10,CCOC(=O)C1CCN(CCC(=O)Nc2ccc(Cl)cc2)CC1,-62.4%
11,Cc1sc2nc(SC3CCOC3=O)n(Cc3ccccc3)c(=O)c2c1C (centres unmarked),-9.22%
12,Cc1ccc(OCCCCn2c(CO)nc3ccccc32)cc1,-14.6%
13,CCCC(=O)NC(=S)N1CCN(c2ccc([N+](=O)[O-])cc2)CC1,-20.7%
14,NC(=S)Cc1ccc(Cl)cc1Cl,18.8%
15,CC1CCC(C(C)C)C(OCC(O)CN2CCN(Cc3ccccc3)CC2)C1.Cl (centres unmarked),-66.5%
16,COc1ccc(-c2cc(-c3ccccc3)no2)cc1,9.77%
17,OC(CNCCc1ccccc1)COc1ccc(OCC(O)CNCCc2ccccc2)cc1 (centres unmarked),1.24%
18,CCOC(=O)N1CCN(C(=O)COc2ccc(S(=O)(=O)NC3CCCCC3)cc2C)CC1,-16.9%
19,CC(C)(C)NC(=O)C(c1ccncc1)N(CC1CCCO1)C(=O)Cn1nnc(-c2ccc(F)cc2)n1 (centres unmarked),-3.33%
20,COc1ccccc1NC(=O)CSc1nnc(-c2ccccn2)n1Cc1ccco1,-9.97%
21,CCCCCOC(=O)C1=C(C)NC(=O)NC1c1ccc(OC)cc1 (centres unmarked),5.95%
22,O=C(c1ccc(Cl)cc1)N1CCN(c2ccc(F)cc2)CC1,-34%

row,SMILES,"hERG current change (%, negative = inhibition) at 10uM"
1,O=C(Nc1cccc(F)c1)C1C2C=CC3(CN(CCCN4CCOCC4)C(=O)C13)O2 (centres unmarked),-8.87%
2,COCCNc1c(-c2cc3ccc(C)c(C)c3[nH]c2=O)nc2ccccn12,-74.9%
3,COc1ccc(S(=O)(=O)N2CCN(C3CCCC(C)C3)CC2)cc1.O=C(O)C(=O)O (centres unmarked),-16.7%
4,CCCC(C)NC(=O)CN1C(=O)c2cccc3cccc1c23 (centres unmarked),1.42%
5,CS(=O)(=O)Nc1ccc(C2=NN(C(=O)c3ccco3)C(c3ccco3)C2)cc1 (centres unmarked),-72.3%
6,COc1ccc(C(=O)N2N=C(c3ccc(NS(C)(=O)=O)cc3)CC2c2cccs2)cc1 (centres unmarked),-10.6%
7,COc1nnc(-c2ccc(C)c(S(=O)(=O)NCCO)c2)c2ccccc12,-14.6%
8,CCOc1ccccc1-c1nnc(SCC(=O)NC2CC3CCC2C3)n1CC (centres unmarked),-3.89%
9,Cn1cc(C(=O)c2cccc(Cl)c2Cl)cc1C(=O)O,10.2%
10,O=C(O)c1ccc(-n2nnnc2SCc2cccc(Br)c2)cc1,13.2%
11,O=C1N(Cc2cccnc2)C[C@@H]2C[C@@H](c3ccc(-c4ccccc4)cc3)N3CCC[C@@]123,-71.3%
12,CC1CN(C(=O)/C(C#N)=C2\N=C(NC(=O)c3ccc(F)cc3)c3ccccc32)CC(C)O1 (centres unmarked),14.1%
13,C#CCOCCOCCOCCNc1nc(N2CCOCC2)nc(N2CCN(C(=O)[C@H]([C@@H](C)CC)n3cc(CCC[NH+]=C(N)N)nn3)CC2)n1.[Cl-],-0.117%
14,O=C(Cn1nnc(-c2ccccc2)n1)Nc1cccc(S(=O)(=O)N2CCCC2)c1,-2.26%
15,O=C(COc1ccc(C(=O)NCCc2ccccc2)cc1)Nc1ccccc1,7.64%
16,COc1ccc(CCNC2CCCCC2)cc1.O=C(O)C(=O)O,-15.9%
17,O=C(O)CSc1nnc(Nc2ccccc2)n1-c1ccccc1,18.6%
18,Fc1ccc(-n2nnc(-c3ccccc3Cl)n2)cc1,12.2%
19,CC(=O)NCCn1c(SCC(=O)Nc2ccc(C)cc2)nc2ccccc2c1=O,5.81%
20,COc1nnc(-c2ccc(C)c(S(=O)(=O)N(C)C)c2)c2ccccc12,-77.6%
21,CCC(CC)C(=O)c1c[nH]c(C(=O)N2CCN(c3ccccc3F)CC2)c1,25.2%
22,CCCCN(CC)S(=O)(=O)c1ccc(C(=O)Nc2nnc(-c3cccs3)o2)cc1,-8.71%

row,SMILES,"hERG current change (%, negative = inhibition) at 10uM"
1,CCCCC(=O)Nc1ccc(C(=O)NNC(=O)CCCOc2ccc(Cl)cc2Cl)cc1,7.25%
2,COCCNS(=O)(=O)c1cc(-c2nn(C)c(=O)c3ccccc23)ccc1C,-28.9%
3,O=C(CSc1ccc(Cl)cc1)N1CCN(c2c(Cl)cccc2[N+](=O)[O-])CC1,-17.2%
4,Cn1c(=O)c2c(nc(CN3CCN(Cc4ccccc4)CC3)n2Cc2ccc(F)cc2)n(C)c1=O,-67.2%
5,CCCCC1CCCOC(C(=O)NCCNCCO)(C(F)(F)F)C1 (centres unmarked),6.03%
6,CCCC1(C(=O)OCC)NC(c2ccc(N(C)C)cc2)C2C(=O)N(c3ccc(F)cc3)C(=O)C21 (centres unmarked),-8.18%
7,Cc1c(NS(=O)(=O)c2ccc(NC3CCCC3)c([N+](=O)[O-])c2)c(=O)n(-c2ccccc2)n1C,-19.7%
8,O=C(N/N=C/c1ccc(O)c([N+](=O)[O-])c1)c1ccncc1,-7.5%
9,Cl.OC(CCCN1CCCCC1)(c1ccccc1)c1ccccc1,-44%
10,COCCn1c(SCC(=O)Nc2cccnc2Cl)nc2ccccc2c1=O,4.53%
11,CN(C)S(=O)(=O)c1ccc(N2CCCC2)c(C(=O)Nc2ccccc2Br)c1,-58.3%
12,Cc1ccc(S(=O)(=O)N(Cc2ccc(Cl)cc2)c2ccccc2C(=O)NCc2cccnc2)cc1,-52%
13,COc1ccc(CNC(=O)CN2CCC(n3nnc4cc(F)ccc43)CC2)cc1,-68%
14,Cc1nc(N2CCNCC2)c2c3c(sc2n1)CCCC3,-2.23%
15,Cc1oc(-c2ccccc2F)nc1CS(=O)CC(=O)NCc1cccs1 (centres unmarked),-12%
16,O=C(O)C1CCCN(S(=O)(=O)c2cccs2)C1 (centres unmarked),4.67%
17,COc1ccc(C(=O)NCc2nnc(SCC(=O)Nc3cccc(OC)c3)o2)cc1,-1.25%
18,CC(=O)Nc1ccc(S(=O)(=O)N(C)CC(=O)OCC(=O)Nc2ccc3c(c2)OCO3)cc1,9.31%
19,Cc1nn(Cc2ccc(Cl)cc2Cl)c(C)c1NC(=O)C1C2CCC(O2)C1C(=O)O (centres unmarked),-9.88%
20,CCn1cnc2cc(NCc3ccc(C)cc3)ccc21,-40.4%
21,O=C(NNc1nc(-c2ccccc2)cs1)c1ccccc1,3.27%
22,COc1ccc(C2=NS(=O)(=O)N(C)C(C(=O)NCc3ccccn3)=C2)cc1OC,-4.15%

row,SMILES,"hERG current change (%, negative = inhibition) at 10uM"
1,Cc1ccc(-c2[nH]nc3c2C(c2cccnc2)C(C#N)=C(N)O3)cc1 (centres unmarked),-7.46%
2,CC(C)(C)c1ccc(OCCNC(=S)NC(=O)c2cccnc2)cc1,-16.3%
3,CC(C)NCC(O)c1ccc(C2CCCC2)cc1.O=C(O)/C=C\C(=O)O (centres unmarked),-15.5%
4,CCC1=Nc2ccc(Br)cc2C(c2ccccc2)N1CC(=O)OC (centres unmarked),-59.1%
5,COc1ccc2ccccc2c1/C=N/N1C(=O)CSC1=S,16.7%
6,Cc1nc2scc(-c3ccccc3)c2c(=O)o1,-12.7%
7,CCOCCCNC(=O)CN1N=C(c2ccc(C)cc2)CCC1=O,-73.9%
8,CCC(c1nnnn1Cc1ccco1)N1CCN(C(=O)c2ccco2)CC1.Cl (centres unmarked),-20.6%
9,C/C(=N\NC(=O)COc1ccc(C(C)(C)C)cc1)c1ccc(N2CCOCC2)cc1,5.99%
10,O=C(c1cccnc1)N1C2C=CC(C2)C1(C(F)(F)F)C(F)(F)F (centres unmarked),14.6%
11,CC(Oc1cccc2c1OC(C)(C)C2)C(=O)O (centres unmarked),-5.47%
12,Cc1ccc(C(=O)CN(CCCC(N)=O)S(=O)(=O)c2ccc([N+](=O)[O-])cc2)cc1,-66.7%
13,CC(C)COc1ccc(Br)cc1CNC(C)(C)C.Cl,-41.8%
14,COC(=O)c1ccc(C(=O)OC)c(NC(=O)C2CCCO2)c1 (centres unmarked),10.5%
15,CCN(CC)CCN(C(=O)c1ccc2ccccc2c1)c1nc2ccc(F)cc2s1.Cl,-12.7%
16,O=C(NCCNc1nccc(C(F)(F)F)n1)c1cccs1,-11.3%
17,CN(c1ccc(OCC(=O)NCc2cccnc2)cc1)S(=O)(=O)c1ccc(Cl)cc1,-58.4%
18,CCN(CC)c1ccc(CN2CCCCCC2)cc1,-20.4%
19,Cc1cc(C)cc(N(CC(=O)NCc2ccc(F)cc2)C(=O)CCC(=O)Nc2ccccn2)c1,18.7%
20,COc1ccc(CNC(=O)C(c2ccco2)N(Cc2ccccc2)C(=O)Cc2cccs2)cc1 (centres unmarked),18%
